# Compound activity deposited in PubChem by several laboratories.
# PHOSPHO1 block = PHOSPHO1 (human) inhibition; recombinant PHOSPHO1, absorbance phosphatase assay; inhibition, % at 13.3 µM; 1.1% of 290,000 active; in the data active means inhibition above about 60%
# Target sequence (Q8TCT1 whole entry, looked up): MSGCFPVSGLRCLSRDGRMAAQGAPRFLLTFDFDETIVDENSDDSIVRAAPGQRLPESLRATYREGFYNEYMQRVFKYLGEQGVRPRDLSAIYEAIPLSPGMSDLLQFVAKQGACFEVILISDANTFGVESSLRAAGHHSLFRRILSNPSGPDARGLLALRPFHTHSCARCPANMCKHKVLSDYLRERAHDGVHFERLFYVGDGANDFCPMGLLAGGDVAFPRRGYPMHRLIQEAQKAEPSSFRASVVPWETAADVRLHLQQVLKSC
# H9c2 protect = myocardial damage modulation in H9c2 cells. H9c2 cardiomyocytes, H2O2 injury protection, ATPLite, 2 h. AID 588492. 0.63% of 360,000 active. protection from H2O2 cell death, % at 20 µM;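 active means compounds giving at least 50% protection of heart cells from peroxide-induced death in the single-dose screen, raw or plate-pattern-corrected value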;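 further: 0% = DMSO wells with peroxide and 100% = DMSO wells without peroxide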
# PfM18AAP inh = PfM18AAP enzyme inhibition. recombinant PfM18AAP, H-Glu-NHMec fluorogenic cleavage. inhibition, % at 7.35 µM. 1.2% of 290,000 active. AID 1822;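 active means inhibition above the campaign mean inhibition over all tested compounds plus 3 SD, cut at about 28% in these data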;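 further: 0% = plate median of test compound wells and 100% = 2 mM ZnCl2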
# PfGluPho inh = PfG6PD (Plasmodium falciparum) enzyme inhibition; PfGluPho enzyme, NADPH resazurin-diaphorase fluorescence; inhibition, % at 20 µM; 0.78% of 350,000 active; AID 504690;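 active means inhibition reaching at least a set limit at 20 µM in the primary screen, cut at about 59% in these data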;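 further: 0% = DMSO wells with substrate and 100% = DMSO wells lacking glucose-6-phosphate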
# ALR H2O2 inh = inhibitors of human sulfhydryl oxidase ALR. purified ALR, DTT oxidation, H2O2 HRP-luminol luminescence. P55789. inhibition, % (no concentration beside the values). 3.8% of 290,000 active;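 active means mean replicate inhibition above about 79%, with every replicate also reaching it, limit read from the data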
# Target sequence (P55789 whole entry, looked up): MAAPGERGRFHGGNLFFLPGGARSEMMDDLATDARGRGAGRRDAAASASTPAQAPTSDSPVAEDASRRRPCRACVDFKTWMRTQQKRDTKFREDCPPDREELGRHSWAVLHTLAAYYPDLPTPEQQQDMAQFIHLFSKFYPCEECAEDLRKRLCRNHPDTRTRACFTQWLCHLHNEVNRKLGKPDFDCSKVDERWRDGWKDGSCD
# The depositor's hits bear a star; · = no result shown. Compounds with a hit are over-represented: about 5.6% of the library has one in this group of screens.
SMILES,PHOSPHO1 block,H9c2 protect,PfM18AAP inh,PfGluPho inh,ALR H2O2 inh
Cc1ccc(S(=O)(=O)N(C)c2ccc(OCC(=O)Nc3nc4c(ccc5ccccc54)s3)cc2)cc1,-13,-2,-12,3,84*
COc1c(-c2ccc(O)cc2)oc2cc(O)cc(O)c2c1=O,13,-2,·,-4,98*
Cc1cc(C(F)(F)F)nn1CC(=O)NNC(=S)Nc1ccc(Cl)cc1,91*,4,3,-11,7
COc1cc(CNc2ccc3[nH]c(=O)[nH]c3c2)ccc1OCc1ccccc1Cl,1,4,-10,33,-55
O=C1CSC(c2ccc([N+](=O)[O-])cc2)N1c1ccccc1 (configuration not stated),44,0,-4,-1,98*
O=C1C(Cl)=C(Nc2ccc3cn[nH]c3c2)C(=O)c2ccccc21,34,-19,47*,36,-106
O=C(Cc1n[nH]c(=O)c2ccccc12)NC(c1ccccc1)c1ccccc1,-8,2,-4,12,-7
CO/N=C/c1ccc(N2CCCC2)c([N+](=O)[O-])c1,20,-4,-1,15,·
COc1ccc(C(=O)NC(C)c2nnc(SCc3ccc(Cl)c(Cl)c3)n2C)cc1 (configuration not stated),82*,3,11,-2,-18
COc1ccc(N/C=C(/C(C)=O)c2ccccc2)cc1,43,-1,8,11,84*
COC(=O)c1ccc2nc(C)cc(Nc3ccc(N(C)C)cc3)c2c1,-9,11,-15,16,99*
O=C(CSc1nnc(-c2ccc(O)cc2)n1Cc1ccco1)c1ccccc1,49,2,-9,-17,94*
CCc1ccccc1N(C)S(=O)(=O)c1ccc(-c2cc(C)no2)s1,23,-9,4,14,7
CC(Oc1ccc([N+](=O)[O-])cc1)C(=O)NCCCN1CCOCC1 (configuration not stated),66*,2,5,-1,1
Cc1ccsc1/C=C1\SC(N2CC(C)OC(C)C2)=NC1=O (configuration not stated),-20,2,-2,10,100*
O=C(CNc1cccc(S(=O)(=O)N2CCCCCC2)c1)Nc1cccc([N+](=O)[O-])c1,·,-13,·,-16,·
COc1ccc(Nc2nc(N)nc(CN3CCN(c4ccc(F)cc4)CC3)n2)cc1,-22,21,0,16,99*
COCCCNC(=S)NNC(=O)Cn1nc(C)c(Br)c1C,14,4,30*,-7,51
Cc1cc(C)n2[nH]c(=O)cc2n1,·,6,·,19,·
COc1ccc(OCC(=O)NC(=O)c2ccccc2OC)c([N+](=O)[O-])c1,·,14,·,12,-35
CCn1c(-c2cc(OC)c(OC)c(OC)c2)n[nH]c1=S,-37,-4,10,28,97*
COCCn1c(SCCN2CCOCC2)nc2c1c(=O)[nH]c(=O)n2C,63*,4,30*,59,·
COc1ccc(OC)c(Nc2c3c(nc4ccccc24)CCC3)c1,23,-8,-9,16,98*
CC(C)COC(=O)N(C)C[C@H]1OCc2cnnn2CCCC(=O)N([C@H](C)CO)C[C@H]1C,·,5,·,7,·
COc1cc(NS(=O)(=O)c2ccc(NC(=O)COc3ccc(C)cc3C)cc2)nc(OC)n1,21,0,0,-11,·
SMILES,PHOSPHO1 block,H9c2 protect,PfM18AAP inh,PfGluPho inh,ALR H2O2 inh
CCn1c(=O)c(C(=O)NCc2ccccc2)c(O)c2ccccc21,19,14,-11,-10,11
Cc1ccccc1CSc1nnc(C)c(=O)[nH]1,2,9,4,-20,91*
Oc1ccccc1N=Nc1ccccc1O,-27,27,11,-37,·
CC(=O)Nc1ccc(NC(=O)CSC2=NCCS2)cc1,27,1,3,15,·
COc1ccc(C(=O)N/N=C(/C)c2cccc(NC(=O)c3ccncc3)c2)cc1OC,36,11,-4,2,-14
CC1(C)CC2CC(C)(CN2Cc2cccc([N+](=O)[O-])c2)C1 (configuration not stated),3,7,-12,13,3
NC(=O)c1sc2nc(-c3ccco3)ccc2c1N,40,8,13,31,-14
O=C(Nc1cc(S(=O)(=O)Nc2ccc(Cl)cc2)ccc1O)c1ccc(S(=O)(=O)N2CCCCCC2)cc1,21,-26,18,25,-4
CN1C=CC=C/C1=C(\C#N)c1nc2ccccc2[nH]1,7,4,-2,0,99*
CC1(C)CC2CC(C)(CN2Cc2c(O)ccc3ccccc23)C1 (configuration not stated),-24,0,-2,6,95*
O=C(CCS(=O)(=O)c1ccc(Br)cc1)NCc1ccc(F)cc1,53,-2,0,-8,0
CCOc1ccc2[nH]c3nc(SCC(=O)NC4CC4)nnc3c2c1,35,4,-3,2,-7
COCCCOc1cc(NCc2ccccc2)c2ncn(C(C)C)c2c1,·,-6,·,48,44
O=C(NC1CCCCC1)N1CCN(c2ccc([N+](=O)[O-])cc2)CC1,16,-6,-1,16,18
Cc1[nH]c2ccccc2c1/C=C(\C#N)C(=O)NC(C)c1ccccc1 (configuration not stated),94*,3,6,-1,-4
O=C(NCc1ccc(F)cc1)C(c1ccncc1)N(C(=O)c1csnn1)C1CC1 (configuration not stated),38,6,-8,-14,·
Cc1cccc(NC(=O)/C(C#N)=C\c2cccnc2)c1,11,14,4,-2,17
CC(=O)Nc1cc(-c2ccsc2)cn2c(-c3ccc(F)cc3)cnc12,·,-2,·,·,·
Cc1cc(C)cc(NC(=S)Nc2ccccn2)c1,-6,-1,7,3,97*
CCc1nnc(NC(=O)c2c(-c3ccccc3)noc2C)s1,49,2,-2,-12,12
COc1ccc(CCNC(=O)COc2nncc3ccccc23)cc1,-24,1,-1,6,1
N#CCn1c(Cc2ccccc2)nc2ccccc2c1=O,3,7,5,11,-4
COc1ccc2nc(C)cc(Sc3nc4ccccc4s3)c2c1,27,-11,1,59,99*
COc1ccc(CCCC(=O)N/N=C/c2ccc(C)cc2)cc1,-16,-12,2,33,-25
CN1CCCN(C(=O)CNC(=O)c2ccccc2Br)CC1,·,3,·,-7,-2
SMILES,PHOSPHO1 block,H9c2 protect,PfM18AAP inh,PfGluPho inh,ALR H2O2 inh
N#Cc1c(NC(=O)C(=O)NCCCN2CCOCC2)sc2c1CCCC2,-24,-4,4,4,96*
CN(c1cc(Cl)c2c(c1)OCO2)c1cc2c(c3c1ccn3C)C1CCC2C1 (configuration not stated),·,-6,·,·,·
O=C(Nc1ccccc1)c1cccc(N2C(=O)CCC2=O)c1,-11,4,-1,3,-5
Cc1cc(C)c2ccc(NN)nc2c1O,33,79*,18,50,·
CN(C)S(=O)(=O)c1cccc(NC(=O)CSc2ncnc3ccccc23)c1,20,-26,5,-5,99*
Cc1ccc(-n2nc(C)c(Sc3ccccc3[N+](=O)[O-])c2N)cc1,-20,-4,21,23,87*
